In the supplement of paper PMC13380429:

Tested on: Vero E6 infected with SARS-CoV-2
Assay: inhibition of SARS-CoV-2 cytopathic effect; higher = more antiviral protection, active = above 15
Conditions: 48 h

Measured: inhibition of SARS-CoV-2 cytopathic effect

C[C@](N)(Cc1ccc(O)cc1)C(=O)O [metirosine]
inactive: 1 nM 2.52% | 8.33 nM 2.13% | 100 nM 7.36% | 833.33 nM 2.34% | 10000 nM 2.26%

CCCN1C[C@H](CSC)C[C@@H]2c3cccc4[nH]cc(c34)C[C@H]21 [pergolide]
inactive: 1 nM -0.15% | 8.33 nM -0.75% | 100 nM 0.68% | 833.33 nM 0.65% | 10000 nM -1.92%

CC(=O)N[C@H]1[C@H]([C@H](O)[C@H](O)CO)OC(O)(C(=O)O)C[C@@H]1O (mixture of isomers) [aceneuramic-acid]
inactive: 1 nM -6.31% | 8.33 nM 1.91% | 100 nM -1.39% | 833.33 nM -2.36% | 10000 nM -0.15%

CCCCN1CCCC1CNC(=O)c1cc(C#N)c2ccccc2c1OC (stereo not given) [nafadotride]
inactive: 1 nM -1.44% | 8.33 nM -0.63% | 100 nM -0.23% | 833.33 nM 0.59% | 10000 nM 0.87%

O=C(O)C1=C(CSc2nnnn2CS(=O)(=O)O)CS[C@@H]2[C@H](NC(=O)[C@H](O)c3ccccc3)C(=O)N12 [Cefonicid (sodium)]
inactive: 1 nM -0.91% | 8.33 nM -1.09% | 100 nM 0.45% | 833.33 nM 0.79% | 10000 nM 1.23%

COc1ccc(/C=C\c2cc(OC)c(OC)c(OC)c2)cc1O [combretastatin-A-4]
inactive: 1 nM 1.94% | 8.33 nM 1.57% | 100 nM -1.22% | 833.33 nM -2.08% | 10000 nM -0.45%

NCC1CC(=O)N(Cc2ccccc2)C1 (stereo not given) [nebracetam]
inactive: 1 nM 2.53% | 8.33 nM 1.25% | 100 nM 1.38% | 833.33 nM 1.16% | 10000 nM 0.26%

CN(C)CCCSc1ccccc1NC(=O)/C=C/c1ccccc1 [cinanserin]
inactive: 1 nM 1.46% | 8.33 nM 0.94% | 100 nM -0.47% | 833.33 nM -4.69% | 10000 nM -4.38%

CCCCN(CC)c1nc(C)nc2c1c(C)c(C)n2-c1c(C)cc(C)cc1C [antalarmin]
inactive: 1 nM -0.13% | 8.33 nM -2.86% | 100 nM 1.21% | 833.33 nM -0.62% | 10000 nM 2%

CC(=O)NCCCCCC(=O)O [acexamic-acid]
inactive: 1 nM 1.78% | 8.33 nM 1.59% | 100 nM 0.61% | 833.33 nM 0.94% | 10000 nM 0.09%

C[C@@H]1O[C@@H](O[C@@H]2[C@@H](O)[C@H](OCCc3ccc(O)c(O)c3)O[C@H](CO)[C@H]2OC(=O)/C=C/c2ccc(O)c(O)c2)[C@H](O)[C@H](O)[C@H]1O [verbascoside]
inactive: 1 nM -0.06% | 8.33 nM -0.95% | 100 nM 0.7% | 833.33 nM -1.19% | 10000 nM -1.48%

COc1ccccc1N1CCN(CCN2C(=O)c3ccccc3C(C)(C)C2=O)CC1
inactive: 1 nM 0.16% | 8.33 nM -2.9% | 100 nM 2.69% | 833.33 nM -0.3% | 10000 nM 0.21%

COc1cc2nc(N3CCCN(C)CC3)nc(NC3CCN(Cc4ccccc4)CC3)c2cc1OC
inactive: 1 nM 0.59% | 8.33 nM 0.41% | 100 nM -2.3% | 833.33 nM 1.53% | 10000 nM 11.7%

O=[N+]([O-])O[C@H]1CO[C@H]2[C@@H]1OC[C@H]2O[N+](=O)[O-] [isosorbide-dinitrate]
inactive: 1 nM -1.2% | 8.33 nM 2.2% | 100 nM 2.2% | 833.33 nM 1.87% | 10000 nM 3.34%

CC(C)Oc1cccc(-n2c(CCc3c[nH]c4ccc(Br)cc34)nc3ccccc3c2=O)c1
inactive: 1 nM -1.06% | 8.33 nM 2.18% | 100 nM 2.14% | 833.33 nM 0.14% | 10000 nM 0.06%

CCN(CC)Cc1ccc2cc(COC(=O)Nc3ccc(C(=O)NO)cc3)ccc2c1 [givinostat]
inactive: 1 nM -2.85% | 8.33 nM -0.88% | 100 nM -5.68% | 833.33 nM -19.8% | 10000 nM -29.6%

CC(C(=O)O)c1ccc2c(c1)Cc1ccccc1-2 (stereo not given) [cicloprofen]
inactive: 1 nM 1% | 8.33 nM 0.42% | 100 nM 2.68% | 833.33 nM 1.95% | 10000 nM 4.16%

Cc1cc(OCc2nnc(SC3CCCC3)n2-c2cccnc2)ccc1-c1ccc(S(C)(=O)=O)cc1
inactive: 1 nM -0.48% | 8.33 nM 0.31% | 100 nM 1.82% | 833.33 nM 5.04% | 10000 nM -19.7%
